The results in this text go back to PubChem BioAssay AID1963321 (National Center for Advancing Translational Sciences (NCATS), 2024).

Results filed as inconclusive are left out. Entries that show only a call come without a potency. Active and inactive are the calls of the source. Calls come from the whole dose curve.

This experiment deals with cAMP-dependent protein kinase catalytic subunit alpha (Homo sapiens) (UniProt P17612). Briefly: Protein Kinase A (PKA-HiBiT) enzymatic inhibition screen - Functional assay. The settings on record: luminescence; series mostly up to 57.5 µM. An excerpt:
National Center for Advancing Translational Sciences (NCATS),
National Institute of Health (NIH), Maryland
Discovery and optimization of novel protein-binding ligands underlies many of the methods and applications of biology, drug discovery, clinical diagnostics, and environmental toxicology. Assays for detecting the interaction of, for example, a molecule with a macromolecular target also referred to here as the target of interest (TOI) is dependent on a compatible output technology. Depending on the nature and knowledge surrounding the TOI, whether a receptor, enzyme, regulatory subunit or scaffold, or a sequence-defined nucleic acid folded into a complex tertiary structure, assay strategies can vary widely.
Here we exploit ligand-biased changes in the structural dynamics of the target protein to control reporter alpha complementation allowing a non-competitive, non-functional, non-separation measure of ligand-target interaction.
Using a chemical library of >1,200 compounds enriched for scaffolds known to be associated with the inhibition of firefly luciferase (FLuc) activity (PubChem AIDs 2309) we first illustrate and compare the Structural Dynamics Response (SDR) assay vs. the standard functional FLuc enzyme assay (2). Secondly, we show the specificity and sensitivity of the SDR for the Abelson tyrosine kinase (ABL1) compared to the serine/threonine protein kinase A, using an enriched chemical library of 128 compounds selected, in part, for activity annotated with ABL1 kinase activity using the Pharos database (3).
(1) A. S. Dixon et al., NanoLuc Complementation Reporter Optimized for Accurate Measurement of Protein Interactions in Cells. ACS Chem Biol 11, 400-408 (2016).
Chemistry & Biology, 19, 1060 - 1072 (2012).
(3) K. J. Kelleher et al., Pharos 2023: an integrated resource for the understudied human proteome. Nucleic Acids Res 51, D1405-D1416 (2023).
PROTOCOL TABLE (as described by Inglese J, Shamu CE and Guy RK. 2007)
SEQUENCE No. (e.g., 1, 2, 3, etc.); […] (e.g., C. elegans, Compounds, Incubation, Read, etc.); VALUE and DESCRIPTION.
1. Reagent. Dispense 4 uL PKA-N-HiBiT enzyme per well at a final enzyme concentration of 10 nM in buffer with 87.5 uM ATP (functional assay) into columns 2-48 of four replicate Greiner 1536-well white,solid bottom high base, medium plates per assay. Dispense respective buffer without enzyme at 4 uL/well in column 1 of assay plates using BioRaptr 2.
2. Compounds. Library compounds added at 23 nL/well by pin transfer. DMSO neutral control and H-89 positive control added at 25 nL/well, transfer by Mosquito dispenser.
3. Incubation. Incubate enzyme and compounds at room temperature for 30 min, protect from light.
4. Reagent. (Functional assay) Transfer 25 nL of kemptide peptide substrate to each well of four replicate kinase assay plates with Mosquito dispenser.
5. Incubation. (Functional assay) Kinase Enzyme incubated with peptide substrate for 3 h at room temperature, protected from light.
6. Reagent. (Functional assay) Add 4 uL/well of Kinase-Glo Plus reagent (Promega) to kinase activity assay plates.
7. Detector. (Functional assay) Luminescence measured using CCD-based camera (ViewLux) with settings as follows: Exposure, 1 sec; Gain, High; Speed, Slow; Binning, 2X.
Inglese J, Shamu CE and Guy RK, Reporting data from high throughput screening of small molecule libraries, Nature Chemical Biology, 2007, 3(8): 438-441. doi.org/10.1038/nchembio0807-438.
`C/C(O)=C(\C#N)C(=O)Nc1cc(Br)ccc1Br`: the Potency entry was “inactive”.
On to `N#Cc1cn([C@@H]2O[C@H](CO)[C@H](O)[C@@H]2O)c2ncnc(N)c12`, for which the Potency entry is “inactive”.
Regarding `Cc1[nH]nc2ccc(-c3cncc(OC[C@@H](N)Cc4c[nH]c5ccccc45)c3)cc12`, the Potency is 2010 nM (active).
Under `CCNC(=O)C[C@@H]1N=C(c2ccc(Cl)cc2)c2cc(OC)ccc2-n2c(C)nnc21` stands “inactive”.
In the case of `O=[N+]([O-])O[C@H]1CO[C@H]2[C@@H]1OC[C@H]2O[N+](=O)[O-]`, the Potency result was “inactive”.
The same measure for `O=C(NCCCNc1nc(Nc2ccc(N3CCOCC3)cc2)ncc1C1CC1)C1CCC1`: “inactive”.
